Measurements: PubChem BioAssay (NCATS)
“And” between values parts separate entries of the source, which are not always exact repeats. Equal values may be shown once. Some compounds were tested as several samples or in several runs, with calls that do not always agree. The source made the active and inactive calls. Where a call stands in place of a potency, no number is given. Calls follow the shape of the dose curve; as a rule, active = well fitted inhibition curve with a large enough effect; inconclusive = small, poorly fitted or top-dose-only effect; inactive = no such curve, though single readings can be large or run the other way.

Assay: qHTS assay for measurement of the activity of small molecule inhibitors on Zika virus induced Caspase-3 activity in human astrocytoma cells (AID 1224859)
Settings: SNB-19 ZIKV-induced caspase-3/7, luminescence, 6 h; series mostly up to 45.7 µM; activity change, negative = inhibition: at the top concentration
Description: National Center for Advancing Translational Sciences [NCATS]
Johns Hopkins University School of Medicine
Increase in the Caspase-3 activity indicates an activation of apoptosis cell death pathway caused by Zika virus infection in certain types of neuronal cells including human neural progenitor cells (hNPCs), astrocytes, and astrocytoma cell line (SNB-19). This cell-based caspase-3 activity assay measures the increased caspase-3 activity in the astrocytoma cell line (SNB-19) after a 6-hour Zika virus infection with a luminescence readout. A decrease in the luminescence signal in this assay by small molecule treatment indicates an inhibitory effect of that small molecule on the Zika virus induced caspase-3 activity that may correlate with its effect on reduction of Zika virus caused cell death.
The medium for SNB-19 cells is composed of RPMI 1640 (ATCC, Cat.# 30-2001), 10% fetal bovine serum (FBS) (GE healthcare Life Sciences, Cat.# SH30071.03), and 1% Pen/Strep (Gibco, Cat.# 15140-122). A Caspase-Glo 3/7 assay kit (catalog number G8092; Promega, Madison, WI) was used to detect caspase-3 activity induced by Zika virus infection in human cells. The reagent mixture was reconstituted as described in the protocol from the manufacturer. Polystyrene tissue culture treated and PDL coated white plates were obtained from Greiner Bio-One (Monroe, NC). Cells were seeded in 384- or 1536-well assay plates and cultured at 37 C with 5% CO2 for 16 to 20 hours. The typical cell seeding density in the 1536-well plate assay is 250 cells/well in 3ul medium for SNB-19 cells in tissue culture treated plates. Compounds were added to cells and incubated for one hour before addition of ZIKV solution to cells (2 FFU/cell). After incubation at 37 C with 5% CO2 for 6 hours, the reagent mixture of Caspase-Glo 3/7 assay kit was added to each well, followed by incubation at room temperature for 30 minutes. The luminescence intensity of the assay plates was measured using a ViewLux plate reader (PerkinElmer). Data were normalized by using the cell-containing wells without ZIKV as a negative control (0% induction of caspase 3/7 activity) and wells containing ZIKV infected cells (Caspase-3 activity induced) as a positive control (100% induction of caspase 3 activity). The percentage inhibitions of the increased Caspase-3 activity by small molecule inhibitors were then calculated.
Potency is read from the fitted curve at half-maximal effect.

Q: Which Potency does the source give for `S=c1nc[nH]c2nc[nH]c12` here?
A: The Potency was “inactive”.

Q: With `CCOC(=O)C1=C[C@@H](OC(CC)CC)[C@H](NC(C)=O)[C@@H](N)C1` as the compound, how does the “activity change, negative = inhibition” value read?
A: The value was -9.96% (inactive).

Q: With `CCOc1cc(CC(=O)N[C@@H](CC(C)C)c2ccccc2N2CCCCC2)ccc1C(=O)O` as the compound, how does the “activity change, negative = inhibition” value read?
A: The value was 10.3% (inactive).

Q: With `CCN(CCO)CCCC(C)Nc1ccnc2cc(Cl)ccc12` (stereo not given) as the compound, how does the Potency read?
A: Its Potency is “inactive”.

Q: With `C[C@]12CCC(=O)C=C1CC[C@@H]1[C@H]2[C@@H](O)C[C@@]2(C)[C@H]1CC[C@]2(O)C(=O)CO` as the compound, how does the “activity change, negative = inhibition” value read?
A: The value was 1.33% (inactive).

Q: With `C[C@H](Cn1cnc2c(N)ncnc21)OCP(=O)(O)O` as the compound, how does the “activity change, negative = inhibition” value read?
A: Its value is 8.02% (inactive).

Q: Which Potency does the source give for `O=C(CCc1ccc(O)cc1)c1c(O)cc(O)cc1O` here?
A: Its Potency is “inactive”.

Q: With `Cc1cccc(C#Cc2ccccc2)n1` as the compound, how does the Potency read?
A: Its Potency is “inactive and 3.98 µM (active)”.

Q: For `COc1ccccc1N1CCN(CCN(C(=O)C2CCCCC2)c2ccccn2)CC1`, which “activity change, negative = inhibition” value is on record?
A: The value was 31.6% (inactive).

Q: Which Potency does the source give for `O=C(NC(Cc1cc(=O)[nH]c2ccccc12)C(=O)O)c1ccc(Cl)cc1` (stereo not given) here?
A: The Potency was “inactive”.

Q: With `O=C(O)c1cn(-c2ccc(F)cc2)c2cc(N3CCNCC3)c(F)cc2c1=O` as the compound, how does the Potency read?
A: Its Potency is “inactive”.

Q: For `O=P(O)(O)C(O)(Cn1ccnc1)P(=O)(O)O`, which “activity change, negative = inhibition” value is on record?
A: The value was -0.0318% [at 20.5 µM] (inactive).

Q: For `Cc1ccc(NC(=O)c2ccc(CN3CCN(C)CC3)cc2)cc1Nc1nccc(-c2cccnc2)n1`, which Potency is on record?
A: The Potency was “inactive”.

Q: For `CN(C)CCc1c[nH]c2ccc(Cn3cncn3)cc12`, which “activity change, negative = inhibition” value is on record?
A: Its value is 11.5% (inactive).

Q: With `Cc1cc(=O)c2c(O)c3c(O)cc(=O)c4c3c3c(cc(O)c1c23)C(C)(C)C=4O` as the compound, how does the Potency read?
A: The Potency was “inactive”.

Q: For `Clc1ccc2c(N3CCN(CCCN4CCN(c5ccnc6cc(Cl)ccc56)CC4)CC3)ccnc2c1`, which “activity change, negative = inhibition” value is on record?
A: The value was 8.44% [at 20.5 µM] (inactive).

Q: With `COc1cc(OC)c(C(=O)CCCN2CCCC2)c(OC)c1` as the compound, how does the Potency read?
A: Its Potency is “inactive”.

Q: With `O=C1c2ccccc2-c2n[nH]c3cccc1c23` as the compound, how does the Potency read?
A: The Potency was “inactive”.

Q: For `Clc1ccc(C(Cn2ccnc2)OCc2ccsc2Cl)c(Cl)c1` (stereo not given), which Potency is on record?
A: The Potency was “inactive”.

Q: With `Cc1c(C(=O)NN2CCCCC2)nn(-c2ccc(Cl)cc2Cl)c1-c1ccc(Cl)cc1` as the compound, how does the Potency read?
A: Its Potency is “inactive”.

Q: For `COC(=O)N[C@H](C(=O)N[C@@H](Cc1ccccc1)[C@@H](O)CN(Cc1ccc(-c2ccccn2)cc1)NC(=O)[C@@H](NC(=O)OC)C(C)(C)C)C(C)(C)C`, which Potency is on record?
A: The Potency was “inactive”.

Q: For `Nc1nc(Cl)nc2c1ncn2[C@H]1C[C@H](O)[C@@H](CO)O1`, which “activity change, negative = inhibition” value is on record?
A: Its value is 22.9% (inactive).

Q: For `CC(C)Oc1ccc2c(=O)c(-c3ccccc3)coc2c1`, which Potency is on record?
A: The Potency was 10 µM (active) and 11.8 µM (active).

Q: For `Nc1cccc2c1CN(C1CCC(=O)NC1=O)C2=O` (stereo not given), which Potency is on record?
A: Its Potency is “inactive”.

Q: Which Potency does the source give for `COCCCOc1ccnc(CS(=O)c2nc3ccccc3[nH]2)c1C` (stereo not given) here?
A: The Potency was “inactive”.

Q: With `NC(=NCc1ccccc1)NC(=O)c1nc(Cl)c(N)nc1N` as the compound, how does the Potency read?
A: The Potency was “inactive”.

Q: With `CN(C)C(=O)COC(=O)Cc1ccc(OC(=O)c2ccc(N=C(N)N)cc2)cc1` as the compound, how does the Potency read?
A: The Potency was “inactive”.

Q: For `CC(C)C[C@H](NC(=O)[C@H](Cc1ccccc1)NC(=O)c1cnccn1)B(O)O`, which “activity change, negative = inhibition” value is on record?
A: Its value is 65.6% (inactive).

Q: Which Potency does the source give for `N[C@@H](Cc1cc(I)c(Oc2cc(I)c(O)c(I)c2)c(I)c1)C(=O)O` here?
A: The Potency was “inactive”.

Q: For `Cc1ccc(S(=O)(=O)NC(=O)NN2CC3CCCC3C2)cc1` (stereo not given), which Potency is on record?
A: Its Potency is “inactive”.

Q: For `O=C1c2c(O)cc(O)cc2OC(c2ccc(O)c(O)c2)C1O` (stereo not given), which Potency is on record?
A: The Potency was “inactive”.

Q: With `COc1c(O)cc2c(c1O)[C@@H]1O[C@H](CO)[C@@H](O)[C@H](O)[C@H]1OC2=O` as the compound, how does the “activity change, negative = inhibition” value read?
A: The value was -6.79% (inactive).

Q: Which “activity change, negative = inhibition” value does the source give for `C[C@@H](N)C1CCC(C(=O)Nc2ccncc2)CC1` (stereo not given in full) here?
A: Its value is 45.9% (inactive).

Q: For `CN(C)CCCC1(c2ccc(F)cc2)OCc2cc(C#N)ccc21` (stereo not given), which Potency is on record?
A: The Potency was “inactive”.

Q: With `NS(=O)(=O)c1cc(C(=O)O)c(NCc2ccco2)cc1Cl` as the compound, how does the Potency read?
A: Its Potency is “inactive”.

Q: Which Potency does the source give for `COC(=O)C1=C(C)NC(C)=C(C(=O)OCCCN2CCC(c3ccccc3)(c3ccccc3)CC2)C1c1cccc([N+](=O)[O-])c1` (stereo not given) here?
A: The Potency was “inactive”.

Q: With `O=C(O)CCNC(=O)c1ccc(N=Nc2ccc(O)c(C(=O)O)c2)cc1` as the compound, how does the Potency read?
A: Its Potency is “inactive”.

Q: With `O=C1CCc2ccc(OCCCCN3CCN(c4cccc(Cl)c4Cl)CC3)cc2N1` as the compound, how does the Potency read?
A: Its Potency is “inactive”.

Q: Which Potency does the source give for `O=C(NOCC1CC1)c1ccc(F)c(F)c1Nc1ccc(I)cc1Cl` here?
A: Its Potency is “inactive”.

Q: Which Potency does the source give for `Cc1nccn1CC1CCc2c(c3ccccc3n2C)C1=O` (stereo not given) here?
A: The Potency was “inactive”.
